Most compounds without a hit are left out; they make up all but 6.2% or so of the library.
LASV entry inh: qHTS for Inhibitors of binding or entry into cells for Lassa Virus; Lassa virus pseudotype entry inhibition, cell reporter; Potency, µM (titrated, usually from 37.9 µM), without a hit: at the top dose activity change, negative = inhibition, usual class: inhibitors; 1.2% of 300,000 active; AID 540256, 2011; calls by dose curve; tested in HEK293 cells; also: potency is read from the fitted curve at half-maximal effect; nearly all actives have a fitted effect of over 50% in size
HCMV inh: qHTS Assay for inhibitors of the human cytomegalovirus (HCMV) | HFF cells, HCMV-luciferase reporter, 72 h; stronger effect = lower value | activity change, negative = inhibition, % at 57.5 µM | 4.5% of 410,000 active | AID 1259415, 2018; in the data active = activity change below about -60%; inconclusive = no clear call, values can overlap the other calls; inactive = above about -39%
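Steps: HFFs plated, 16 h 37C; compounds added; HCMV-luciferase added to MOI 1 PFU/cell; 72 h 37C; OneGlo reagent, 5 min room temperature; luminescence read, normalized to controls.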
Marburg entry inh: qHTS for inhibitors of binding or entry into cells for Marburg Virus. Marburg virus pseudotyped entry inhibition, cell reporter. Potency, µM (titrated, usually from 37.8 µM), inactives show at the highest dose activity change, negative = inhibition, actives largely listed as inhibitors. 1.8% of 300,000 active; calls by dose curve; tested in HEK293 cells; also: potency is read from the fitted curve at half-maximal effect
FMDV antiviral: High Throughput Screening for Foot and Mouth Disease Virus Antivirals; FMDV antiviral cell-based qHTS; Potency, µM (series often up to 57.9 µM), for inactives: at the top dose activity change, negative = inhibition, hits mostly inhibitors; 1.2% of 410,000 active; AID 1159524, 2015; calls by dose curve; tested in HEK293T cells; also: read-out not given here; potency is read from the fitted curve at half-maximal effect; nearly all actives have a fitted effect of over 45% in size
* hit, by the source's call; [ ] = remark or other dose. % is scaled to controls: 0 for no effect and ±100 for the full control effect.

What do the screens show for `O=C(NCc1ccccc1Cl)c1ccc2c(c1)N(Cc1ccccc1)CCS2`?
LASV entry inh: -24%[46.1 µM]; HCMV inh: -7; Marburg entry inh: inconclusive; FMDV antiviral: 52%

Results for Nc1ccc(C(=O)NN2C(=O)[C@H](Cl)C2c2ccc(Cl)cc2)cc1 (stereo partly specified) ?
LASV entry inh: 11µM*; HCMV inh: -7; Marburg entry inh: 8.9µM*; FMDV antiviral: inconclusive

How did O=C(Nc1cccs1)NC1CCCC1 do in these assays?
LASV entry inh: 6%; HCMV inh: inconclusive; Marburg entry inh: -11%; FMDV antiviral: 25%

What do the screens show for `CC1(C)CC(=O)C2=C(C1)N=c1s/c(=C/c3ccc(F)c(F)c3)c(=O)n1C2c1ccc(F)cc1` (stereo unspecified)?
LASV entry inh: 5%; HCMV inh: -7; Marburg entry inh: -24%; FMDV antiviral: inconclusive

Results for COc1cccc(/C=N/Nc2ccc(S(=O)(=O)O)cc2)c1O ?
LASV entry inh: -1%; HCMV inh: 35; Marburg entry inh: 6%; FMDV antiviral: 13%

What do the screens show for `CCCCn1c(SCC(=O)N(C)C2CCS(=O)(=O)C2)nc2cc(S(N)(=O)=O)ccc21` (stereo unspecified)?
HCMV inh: -61*; FMDV antiviral: -14%

Results for Cc1ccc(C(=O)Nc2cccc(C(=O)OCc3cc(=O)n4nc(C5CC5)sc4n3)c2)cc1 ?
LASV entry inh: 5%[46.1 µM]; HCMV inh: 68; FMDV antiviral: 36%

Results for COc1cc2c(cc1OC)-c1c(OC)c(OC)c(OC)c3ccnc(c13)C2=O ?
LASV entry inh: inconclusive; Marburg entry inh: 18µM*; FMDV antiviral: inconclusive

Results for O=C1NC(=O)N(c2ccccc2F)C(=O)/C1=C/c1cn(CC(=O)N2CCOCC2)c2ccccc12 ?
LASV entry inh: inconclusive; HCMV inh: 2; Marburg entry inh: -1%[46.1 µM]; FMDV antiviral: 22µM*

What do the screens show for `Cc1ccc(CS(=O)(=O)c2ccc(C(=O)N3CCCCC3)cc2[N+](=O)[O-])cc1`?
LASV entry inh: -35%; HCMV inh: -27; Marburg entry inh: inconclusive; FMDV antiviral: inconclusive

What do the screens show for `CC1CCCCN1c1ncnc2ccccc12` (stereo unspecified)?
LASV entry inh: inconclusive; HCMV inh: -88*; Marburg entry inh: inconclusive

How did CCCCn1nnnc1C(c1ccccc1)N1CCc2ccccc2C1 (stereo unspecified) do in these assays?
HCMV inh: -3; FMDV antiviral: 6%

What do the screens show for `CCOC(=O)c1cccc(NC(=O)/C=C/c2ccc3c(c2)OCO3)c1`?
LASV entry inh: inconclusive; HCMV inh: -11; Marburg entry inh: inconclusive; FMDV antiviral: 40µM*

Results for Cc1cc(/C=C2\SC(=O)NC2=O)c(C)n1-c1ccc(N(C)C)cc1 ?
LASV entry inh: -18%; HCMV inh: -30; Marburg entry inh: 22%; FMDV antiviral: 19%

How did CC1CCC(NCCc2ccc3c(c2)OCO3)CC1 (stereo unspecified) do in these assays?
LASV entry inh: 8%; HCMV inh: -13; Marburg entry inh: 16µM*

How did COc1cc2c(cc1OC)CN(c1ccc([N+](=O)[O-])cc1C#N)CC2 do in these assays?
LASV entry inh: -17%; HCMV inh: inconclusive; Marburg entry inh: inconclusive; FMDV antiviral: 32µM*

How did CC(=O)c1c(C)[nH]c(C(=O)CSc2nnc(-c3ccco3)o2)c1C do in these assays?
LASV entry inh: inconclusive; HCMV inh: -5; Marburg entry inh: 11µM*; FMDV antiviral: inconclusive

How did Cc1onc(-c2ccccc2Cl)c1C(=O)NC(=S)Nc1ccc(C(C)C)cc1 do in these assays?
HCMV inh: 2; FMDV antiviral: -8%

What do the screens show for `Cc1ccc(CC2(OCCN(C)C)CCC(C(C)(C)C)CC2)cc1` (stereo unspecified)?
LASV entry inh: inconclusive; HCMV inh: inconclusive; Marburg entry inh: 10µM*; FMDV antiviral: inconclusive

What do the screens show for `COC(=O)c1ccc(COc2ccc3c(c2)CCC3)o1`?
LASV entry inh: inconclusive; HCMV inh: 116; Marburg entry inh: inconclusive; FMDV antiviral: 25%

Source: PubChem
